Screening results (PubChem BioAssay)
Sfp PPTase inh: Sfp phosphopantetheinyl transferase inhibition | Q9F4F7 | Biochemical Sfp PPTase activity, qHTS | Potency, µM, without a hit: largest response in the series, negative = inhibition, usual class: inhibitors | 310,000 tested, 3.5% active;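 also: the enzyme is Sfp with the accession as filed and its product quenches rhodamine fluorescence; 0% = enzyme reaction without inhibitor and -100% = no enzyme wells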
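Sfp 15 nM + cpd, 15 min RT; start w/ rhodamine-CoA 5 uM, BHQ-2-YbbR 12.5 uM (final); 50 mM Hepes pH 7.6, 10 mM MgCl2, 0.01% NP-40, 0.01% BSA; read 525/598 nm at 0 and 30 min.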
L3MBTL1 block: blocks human L3MBTL1. Q9Y468. AlphaScreen L3MBTL1–H3K9me1 peptide binding. Potency, µM (highest dose often 57.1 µM), for inactives: top-dose activity, negative = inhibition, hits mostly inhibitors. 230,000 tested, 0.66% active. AID 485360; also: % is scaled to controls: 0 for no effect and ±100 for the full control effect; nearly all actives have a fitted effect of over 60% in size
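Displacement of a biotinylated histone H3(1-15) peptide monomethylated at Lys9 (75 nM) from L3MBTL1 (50 nM) was measured by AlphaScreen after a 30 min room-temperature compound incubation; cefsulodin titration served as intraplate control.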
HP1b chromo inh: inhibitors of HP1-beta chromodomain binding to methylated histone tails. AlphaScreen HP1-beta / biotin-H3K9me3 peptide binding. P83916. Potency, µM (top dose mostly 114 µM), for inactives: at the top dose activity change, negative = inhibition, usual class: inhibitors. 390,000 tested, 0.56% active; also: nearly all actives have a fitted effect of over 70% in size
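AlphaScreen: HP1-beta (50 nM) preformed 30 min with biotin-H3(1-18)K9me3 peptide (50 nM) in PBS pH 7.4, 0.01% Tween-20. Compound added for 30 min at RT, then streptavidin donor/nickel chelate acceptor beads (10 ug/mL) for 30 min.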
G9a block: G9a (human) methyltransferase inhibition | 350,000 tested, 8.8% active | Q96KQ7 | AID 504332 | G9a H3K9 monomethylation, AlphaScreen, 2 h | Potency, µM (series often up to 102 µM), for the others: at the highest dose activity, negative = inhibition, hits mostly inhibitors; also: % is scaled to controls: 0 for no effect and ±100 for the full control effect; nearly all actives have a fitted effect of over 75% in size
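Quantitative HTS format: methyltransferase activity on a biotin-tagged H3K9 peptide is measured by AlphaScreen, using a rabbit anti-monomethyl-H3K9 antibody with streptavidin donor and anti-IgG acceptor beads. Final levels are 20 nM enzyme, 500 nM peptide, 20 uM SAM; 2 h RT.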
JMJD2A Tudor: blocks the human JMJD2A Tudor domain; O75164; AlphaScreen JMJD2A-Tudor / H3K4me3 peptide binding; Potency, µM (series often up to 114 µM), without a hit: at the highest dose activity change, negative = inhibition, most hits filed as inhibitors; 390,000 tested, 4.4% active; AID 504339; also: % is scaled to controls: 0 for no effect and ±100 for the full control effect; nearly all actives have a fitted effect of over 50% in size
BAZ2B block: BAZ2B (human) inhibition. 360,000 tested, 4.4% active. AlphaScreen BAZ2B-H3K14Ac peptide displacement. Potency, µM (titrated, usually from 114 µM), for the others: at the top dose activity change, negative = inhibition, most hits filed as inhibitors. Q9UIF8; also: % is scaled to controls: 0 for no effect and ±100 for the full control effect; nearly all actives have a fitted effect of over 60% in size
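AlphaScreen displacement: compounds (up to 110uM) incubated 30 min at room temperature with a preformed 50 nM BAZ2B/50 nM biotinylated H3K14Ac peptide complex in PBS pH 7.4 with Tween-20. Donor and acceptor beads at 10 ug/mL final added, 20 min light-protected before reading.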
* hit, by the source's call; ? = inconclusive; / = no result given; [ ] = another dose, or the depositor's remark. The list is not random: actives were taken first. Their share in the collection is about 12%. Calls follow the shape of the dose curve; as a rule, active = well fitted curve in the direction sought with a large enough effect; inconclusive = small, poorly fitted or top-dose-only effect, or another doubt; inactive = no such curve, though single readings can be large; an effect the other way counts as inactive or inconclusive. Potency is read from the fitted curve at half-maximal effect.

SMILES | Sfp PPTase inh | L3MBTL1 block | HP1b chromo inh | G9a block | JMJD2A Tudor | BAZ2B block
CC1CCN(S(=O)(=O)c2ccc(NC(=O)CN3CCCCCC3)cc2)CC1 | 7.5% | / | 30.9% | ? | -17.9% | 2.9%
O=C(COC(=O)CNC(=O)c1ccccc1)Nc1nnc(-c2ccccc2)o1 | / | 12.4% | 50.9% | 44.7µM* | ? | ?
NC(=O)CC1Nc2cccc3cccc(c23)NC1=O (centres undefined) | -7.7% | -90.7% | ? | 6.4%[59 µM] | -27.4% | 12.4%
CN(C)C(=O)/N=N/C(=O)N(C)C | / | / | / | 2.67µM* | / | /
Cc1cccc(N2CCN(C(=O)C3CCC(=O)N(C4CC4)C3)CC2)c1C (centres undefined) | 6.8% | / | 21.8% | -10.5% | ? | -4.5%
COc1ccc(C(N)=S)c(OC)c1 | 44.7µM* | 3.4% | -11.6% | 8.91µM* | -11.8% | -3.5%
O=C(NCc1ccccc1Cl)c1ccc2c(c1)NC(=O)C(CS(=O)(=O)Cc1ccc(Cl)cc1)N2 (centres undefined) | / | / | -5.5% | 28.2µM* | ? | -0.4%
COc1ccc(C2c3c(ncn(Cc4ccco4)c3=N)Oc3ccc4ccccc4c32)cc1 (centres undefined) | -23.9% | -13.1% | ? | ? | ? | ?
Cc1nnc(-c2ccc(N3CCCCCC3)c([N+](=O)[O-])c2)o1 | 7.7% | -0.1% | -12.0% | 44.7µM* | ? | ?
COCC1CCCCN1C(=O)c1ccc(OC2CCN(Cc3ccccn3)CC2)cc1 (centres undefined) | 4.1% | / | 17.7% | 2.6% | 25.1µM* | -38.5%
COc1ccc(OC)c(N=C(C)C2=C(O)COC2=O)c1 | 0.0% | / | 15.7% | 3.55µM* | -6.4% | -7.1%
N#Cc1ccc2c(c1)C[C@]1(CCCCN3C(=O)c4ccccc4C3=O)Oc3cc(-c4ccccc4)oc(=O)c3[C@H]2O1 | 6.8% | / | / | 3.4%[2.33 µM] | / | -5.4%[22.9 µM]
CC1=C2C(CCS2(=O)=O)CC2(C1)C(=O)OC(C)(C)OC2=O (centres undefined) | 20.0% | ? | 22.4% | 50.1µM* | -35.0% | -37.7%
Cc1ccc(CNc2ccc3c(c2)nc(C)n3C)cc1 | -6.7% | -23.4% | -4.5% | 25.1µM* | -33.6% | ?
Cn1cccc1CC(=O)N/N=C/c1ccc([N+](=O)[O-])cc1 | -5.7% | -15.8% | ? | 50.1µM* | ? | ?
O=C(O)c1ccc(-c2nc3ccccc3s2)o1 | -12.6% | / | 27.2% | ? | -9.6%[11.4 µM] | -37.5%
CCNc1ncc2nc(-c3ccc(F)cc3)c(=O)n(Cc3ccc(F)cc3)c2n1 | 10.4% | / | / | 3.9%[0.501 µM] | / | /
Cc1ccc(CNC(=O)CN2c3cccc4cccc(c34)S2(=O)=O)cc1 | / | -4.4% | 49.7% | 12.0%[59 µM] | -22.2% | 3.9%
Cc1ccc(CNC(=O)CC2Oc3ccc(Cl)cc3NC2=O)cc1 (centres undefined) | / | / | 2.2% | -27.6%[59 µM] | -20.4% | -5.4%
O=C(/C=C/c1cccs1)Nc1ccc(N2CCOCC2)c(S(=O)(=O)Nc2cc(Cl)ccc2Cl)c1 | 16.1% | -3.9% | 3.6% | 56.2µM* | -19.9% | -26.9%
Cc1nc(N/N=C/c2ccc(O)cc2O)cc(N2CCOCC2)n1 | 13.1% | -21.3% | 33.1% | 20.5% | 79.4µM* | 44.7µM*
Cc1ccc(C)c(S(=O)(=O)NC2CCSC2=O)c1 (centres undefined) | / | 5.9% | 28.4% | -2.3% | 7.9% | -0.2%
Cc1ccc(N(CC(=O)NCc2ccccc2)C(=O)c2csnn2)c(C)c1 | 1.9% | / | 0.1% | 25.5% | -14.1% | -12.8%
NC(=O)c1c(NC(=O)c2ccc(S(=O)(=O)N3CCOCC3)cc2)sc2c1CCCCC2 | ? | 9.4% | 36.4% | ? | -9.8% | -6.7%
CCCCN1CCc2[nH]c(=S)[nH]c(=O)c2C1 | ? | 41.0% | -12.0% | 35.5µM* | 25.1µM* | 16.3%
C=CCn1c(SCC(=O)NCC2CCCO2)nc2scc(-c3ccc(OC)cc3)c2c1=O (centres undefined) | -16.6% | / | 0.6% | 68.4% | -12.4% | 6.6%
COc1ccc(CNCc2ccc(C(F)(F)F)cc2)cc1OC | -3.9% | -4.1% | -6.0% | 79.4µM* | 89.1µM* | -16.9%
